{"source": "PubChem BioAssay (EPA / NIEHS)", "note": "The source made the active and inactive calls. How the source made its calls: active means hit-call score of the fitted dose curve at least 0.9, where 1 is the maximum; inactive means score below 0.9."}
{"test": "ATG_Oct_MLP_CIS: Attagene CIS-FACTORIAL HepG2 Assay for human Octamer-Binding Transcription Factor (Oct) (AID 2282993)", "conditions": "HepG2 Attagene cis-factorial Oct reporter, mRNA; actives raise or lower the signal", "protocol": "ATG_CIS is a cell-based, multiplexed-readout assay that uses HepG2, a human liver cell line, with measurements taken at 24 hours after chemical dosing in a 24-well plate.ATG_Oct_MLP_CIS is one of 52 assay component(s) measured or calculated from the ATG_CIS assay. It is designed to make measurements of mRNA induction, a form of inducible reporter, as detected with fluorescence intensity signals by Reverse transcription polymerase chain reaction (RT-PCR) and Capillary electrophoresis technology.Data from the assay component ATG_Oct_MLP_CIS was analyzed into 1 assay endpoint. This assay endpoint, ATG_Oct_MLP_CIS, was analyzed with bidirectional fitting relative to DMSO as the negative control and baseline of activity. Using a type of inducible reporter, measures of mRNA for gain or loss-of-signal activity can be used to understand the reporter gene at the transcription factor-level as they relate to the gene POU2F1. Furthermore, this assay endpoint can be referred to as a primary readout, because this assay has produced multiple assay endpoints where this one serves a reporter gene function. To generalize the intended target to other relatable targets, this assay endpoint is annotated to the dna binding intended target family, where the subfamily is POU domain protein.\nHuman liver HepG2 cells are transiently transfected with multiple reporter transcription units (MRTUs) in 6-well plates using FuGene 6 reagent (Roche; 3 ml FuGene/1 mg DNA). The MRTU constructs are regulated by a cis-regulating element (promoter). […] A major difference between the CIS and TRANS system is that in CIS activities of endogenous TFs are measured, whereas the TRANS assay evaluates changes in activities of exogenous, chimeric NR-Gal4 proteins. […] At the end of 24 hour incubation, total RNA was isolated using TriZol reagent (Invitrogen). The isolated RNA is then reverse-transcribed using oligo(dT) primer and Mo-MLV reverse transcriptase (Invitrogen) with DNAse I (Ambion) treatment for 30 min. The one-tenth of the produced cDNA was amplified by PCR using Taq DNA polymerase (Invitrogen) and two reporter sequence-specific primers. The PCR products were fluorescently labeled by primer extension with 6-arboxyfluorescein (6-FAM) 5'-labeled reporter sequence-specific primer (2 min at 95 C, 20 s at 68 C and 10 min at 72 C) and these products were digested with 5U of HpaI (New England Biolabs) for 2h at 37 C. The fragments were purified using Qiaquick PCR columns (Qiagen), analyzed on an ABI 3130xL genetic analyzer (Applied Biosystems) with peak positions identified by using a set of X-rhodamine (ROX)-labeled MapMarker1000 molecular weight standards (BioVentures). The raw capillary electrophoresis data was processed using Attagraph software (Attagene)."}
{"smiles": "CCCCCCCCSCCO", "outcome": "inactive"}
{"smiles": "CC(=O)C1(C)CC2=C(CCCC2(C)C)CC1C", "note": "(stereo not given)", "AC50": "61.1 µM (active)"}
{"smiles": "ClC(c1ccccc1)(c1ccccc1)c1ccccc1", "outcome": "inactive"}
{"smiles": "CC(C)NCC(O)COc1ccc(CC(N)=O)cc1", "note": "(stereo not given)", "outcome": "inactive"}
{"smiles": "Nc1ccccc1[N+](=O)[O-]", "outcome": "inactive"}
{"smiles": "C[Si](C)(C)O[Si](C)(C)C", "outcome": "inactive"}
{"smiles": "O=c1c(O)c(-c2ccc(O)cc2)oc2cc(O)cc(O)c12", "outcome": "inactive"}
{"smiles": "O=C(Nc1ccc2c(O)c(N=Nc3ccc(N=Nc4ccc(S(=O)(=O)O)cc4)cc3)c(S(=O)(=O)O)cc2c1)c1ccccc1", "outcome": "inactive"}
{"smiles": "CCc1cc(Cc2cc(CC)cc(C(C)(C)C)c2O)c(O)c(C(C)(C)C)c1", "AC50": "16.3 µM (active)"}
{"smiles": "COc1cc([C@@H]2c3cc4c(cc3[C@@H](O[C@@H]3O[C@@H]5CO[C@@H](C)O[C@H]5[C@H](O)[C@H]3O)[C@H]3COC(=O)[C@H]23)OCO4)cc(OC)c1O", "outcome": "inactive"}
{"smiles": "CC(=O)O[C@@H]1CC2CCC1(C)C2(C)C", "note": "(stereo not given in full)", "outcome": "inactive"}
{"smiles": "C=C1CC[C@H](O)C/C1=C/C=C1\\CCC[C@]2(C)[C@@H]([C@H](C)/C=C/[C@H](C)C(C)C)CC[C@@H]12", "outcome": "inactive"}
{"smiles": "O=C1CCCC=CCCCCCCCCCC1", "outcome": "inactive"}
{"smiles": "CCOC(=O)CN", "outcome": "inactive"}
{"smiles": "Cc1ccc(S(=O)(=O)Oc2ccc(N=Nc3ccc(-c4ccc(N=Nc5c(O)ccc6cc(S(=O)(=O)O)cc(S(=O)(=O)O)c56)c(C)c4)cc3C)cc2)cc1", "outcome": "inactive"}
{"smiles": "CCCCCCC(C)(C)S", "outcome": "inactive"}
{"smiles": "CCCC1O[C@@H]2C[C@H]3[C@@H]4CCC5=CC(=O)C=C[C@]5(C)[C@H]4[C@@H](O)C[C@]3(C)[C@]2(C(=O)CO)O1", "note": "(stereo not given in full)", "outcome": "inactive"}
{"smiles": "C=C(C)[C@@H]1CC=C(C)C(=O)C1", "outcome": "inactive"}
{"smiles": "c1ccc2[nH]cnc2c1", "outcome": "inactive"}
{"smiles": "CCCC(=O)OCCc1ccccc1", "outcome": "inactive"}
{"smiles": "C=Cc1ccc(C)cc1", "outcome": "inactive"}
{"smiles": "CCN(CCN)c1cccc(C)c1", "outcome": "inactive"}
{"smiles": "C=C(C)[C@H]1CC=C(C)C(=O)C1", "outcome": "inactive"}
{"smiles": "CCCC(C)=O", "outcome": "inactive"}
{"smiles": "CCCCCCCCCCCCS(=O)(=O)Cl", "outcome": "inactive"}
{"smiles": "CCC(C)=O", "outcome": "inactive"}
{"smiles": "CC1(C)O[C@@H]2C[C@H]3[C@@H]4CCC5=CC(=O)C=C[C@]5(C)[C@@]4(F)[C@@H](O)C[C@]3(C)[C@]2(C(=O)CO)O1", "outcome": "inactive"}
{"smiles": "CC(C=O)Cc1ccc(C(C)(C)C)cc1", "note": "(stereo not given)", "outcome": "inactive"}
{"smiles": "[O-]n1ccccc1=S.[O-]n1ccccc1=S.[Zn+2]", "outcome": "inactive"}
{"smiles": "O=C(O)c1ccc(O)cc1", "outcome": "inactive"}
{"smiles": "O=C1OC(=O)c2c(Br)c(Br)c(Br)c(Br)c21", "outcome": "inactive"}
{"smiles": "OCCOCCN1CCN(C2=Nc3ccccc3Sc3ccccc32)CC1", "outcome": "inactive"}
{"smiles": "CS(=O)(=O)c1ccc(C2=C(c3ccccc3)C(=O)OC2)cc1", "outcome": "inactive"}
{"smiles": "C=CC(=C)CCCC(C)(C)OC(C)=O", "outcome": "inactive"}
{"smiles": "NC(=S)NNC(N)=S", "outcome": "inactive"}
{"smiles": "O=C1OC(=O)c2c(Cl)c(Cl)c(Cl)c(Cl)c21", "outcome": "inactive"}
{"smiles": "NCC1CCCC(CN)C1", "note": "(stereo not given)", "outcome": "inactive"}
{"smiles": "CCCCCCCCCCCCCCN(CCO)CCO", "outcome": "inactive"}
{"smiles": "CCCCOCC", "outcome": "inactive"}
{"smiles": "CCC(C)S", "note": "(stereo not given)", "outcome": "inactive"}
